# Source: the supplement of paper PMC7595190
# Counter-ions that a name gives are not always drawn. Unmarked numbers belong to inactive results.
# What was measured:
# Assay in all cases: CellTox Green cytotoxicity fluorescence relative to DMSO vehicle (fold of vehicle RFU); higher = more cell death (loss of membrane integrity), active = 2 or more
# CMK = system: CMK
# Summary of the method: (§1)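 Values are cytotoxicity, read as fluorescence from loss of membrane integrity and expressed as fold of the DMSO vehicle. MV4-11, CMK and Kasumi-1 cells at 4.0 × 10^4 per well received CellTox Green reagent at seeding and single Selleckchem apoptosis library compounds at final 0.01, 0.1 and 1 µM (vehicle 0.1% DMSO). Plates were incubated at 37 °C, 5% CO2 and read at 24, 48 and 72 h.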
# Kasumi-1 = system: Kasumi-1
# Summary of the method: as §1
# MV4-11 = system: MV4-11
# Summary of the method: as §1
Compound,"CellTox Green cytotoxicity fluorescence (CMK; 0.01 µM, 24 h)","CellTox Green cytotoxicity fluorescence (CMK; 0.01 µM, 48 h)","CellTox Green cytotoxicity fluorescence (CMK; 0.01 µM, 72 h)","CellTox Green cytotoxicity fluorescence (CMK; 0.1 µM, 24 h)","CellTox Green cytotoxicity fluorescence (CMK; 0.1 µM, 48 h)","CellTox Green cytotoxicity fluorescence (CMK; 0.1 µM, 72 h)","CellTox Green cytotoxicity fluorescence (CMK; 1 µM, 24 h)","CellTox Green cytotoxicity fluorescence (CMK; 1 µM, 48 h)","CellTox Green cytotoxicity fluorescence (CMK; 1 µM, 72 h)","CellTox Green cytotoxicity fluorescence (Kasumi-1; 0.01 µM, 24 h)","CellTox Green cytotoxicity fluorescence (Kasumi-1; 0.01 µM, 48 h)","CellTox Green cytotoxicity fluorescence (Kasumi-1; 0.01 µM, 72 h)","CellTox Green cytotoxicity fluorescence (Kasumi-1; 0.1 µM, 24 h)","CellTox Green cytotoxicity fluorescence (Kasumi-1; 0.1 µM, 48 h)","CellTox Green cytotoxicity fluorescence (Kasumi-1; 0.1 µM, 72 h)","CellTox Green cytotoxicity fluorescence (Kasumi-1; 1 µM, 24 h)","CellTox Green cytotoxicity fluorescence (Kasumi-1; 1 µM, 48 h)","CellTox Green cytotoxicity fluorescence (Kasumi-1; 1 µM, 72 h)","CellTox Green cytotoxicity fluorescence (MV4-11; 0.01 µM, 24 h)","CellTox Green cytotoxicity fluorescence (MV4-11; 0.01 µM, 48 h)","CellTox Green cytotoxicity fluorescence (MV4-11; 0.01 µM, 72 h)","CellTox Green cytotoxicity fluorescence (MV4-11; 0.1 µM, 24 h)","CellTox Green cytotoxicity fluorescence (MV4-11; 0.1 µM, 48 h)","CellTox Green cytotoxicity fluorescence (MV4-11; 0.1 µM, 72 h)","CellTox Green cytotoxicity fluorescence (MV4-11; 1 µM, 24 h)","CellTox Green cytotoxicity fluorescence (MV4-11; 1 µM, 48 h)","CellTox Green cytotoxicity fluorescence (MV4-11; 1 µM, 72 h)"
CCCC[C@@H](C=O)NC(=O)[C@H](CC(C)C)NC(=O)OCc1ccccc1 [Calpeptin],1,0.98,0.961,0.992,1,1.02,0.994,1.01,1.01,0.957,0.968,0.962,0.965,0.93,0.913,1.01,1.02,1.03,–,–,–,–,–,–,–,–,–
NS(=O)(=O)C#Cc1ccccc1 [Pifithrin-m],0.969,0.96,0.939,1.01,1,0.998,1,1.04,0.96,0.994,0.986,0.979,1,0.98,0.98,0.987,0.985,0.983,0.989,1,1,0.994,0.987,0.979,1.02,1.02,1.03
CCCCNc1ncc2c(-c3ccc(CN4CCN(C)CC4)cc3)cn([C@H]3CC[C@H](O)CC3)c2n1,0.987,0.978,1,1.07,1.31,1.32,1.13,1.75,1.98,1.06,1.01,1.02,1.05,1.18,1.32,1.1,1.62,1.93,1.03,1.16,1.28,1.04,1.47,2.1 (active),1.08,1.7,2.22 (active)
Cc1nn(C)c(COc2ccc(N3CCN(S(=O)(=O)N(C)C)CC3)cc2)c1-c1cccc2c(CCCOc3cccc4ccccc34)c(C(=O)O)n(CCN3CCOCC3)c12,0.996,1,1,0.995,0.985,0.957,0.985,1.01,0.948,0.998,0.981,0.976,1.01,1.03,1.04,0.938,1.03,1.03,–,–,–,–,–,–,–,–,–
CC(C)[C@H](CO)Nc1nc(Nc2cccc(Cl)c2)c2ncn(C(C)C)c2n1 [Purvalanol A],0.988,1,1,0.992,1,0.965,0.987,1.02,1.02,0.997,0.989,0.974,0.983,0.965,0.974,0.928,0.948,0.923,1.01,1.02,1.03,1.03,1.04,1.04,1,1.06,1.07
Nc1nc(F)nc2c1ncn2[C@@H]1O[C@H](CO)[C@@H](O)[C@@H]1O [Fludarabine],1,1,1,0.981,0.982,0.939,0.976,0.961,0.907,0.951,0.991,0.986,0.99,0.99,0.984,1.02,1.01,1.03,–,–,–,–,–,–,–,–,–
CC(C)(C)C[C@@H]1N[C@@H](C(=O)N[C@H]2CC[C@H](O)CC2)[C@H](c2cccc(Cl)c2F)[C@]12C(=O)Nc1cc(Cl)ccc12,0.996,1.03,1.05,0.963,0.971,0.947,1.02,1.04,1.01,1,0.996,1.03,0.991,0.994,1,0.906,1.02,1.04,–,–,–,–,–,–,–,–,–
CCCCC(C=O)NC(=O)C(CC(C)C)NC(=O)C(CC(C)C)NC(C)=O (stereo not given),0.991,0.967,0.962,0.984,0.984,1.01,2.35 (active),3.65 (active),2.82 (active),1.01,0.993,0.999,1.01,1,1,1.03,1.11,1.16,0.985,1.01,1.01,1.01,1.02,1.01,1.16,2.16 (active),2.42 (active)
CC(C)c1cc2c(N3CCN(C4=NCC(C)(C)S4)CC3)ncnc2s1 [MI-3 (Menin-MLL Inhibitor)],0.943,0.954,0.984,0.923,0.941,0.923,–,–,–,0.955,0.967,0.974,0.987,1.01,0.966,–,–,–,0.931,0.933,0.927,0.883,0.889,0.876,0.961,0.951,0.95
CN(C)CC[C@H](CSc1ccccc1)Nc1ccc(S(=O)(=O)NC(=O)c2ccc(N3CCN(Cc4ccccc4-c4ccc(Cl)cc4)CC3)cc2)cc1[N+](=O)[O-],0.932,0.938,0.907,0.982,0.992,1.02,1.48,1.67,1.52,1.07,1.11,1.18,1.17,1.49,1.66,1.44,1.81,1.84,0.961,1.15,1.31,1.08,1.59,1.88,1.27,2.34 (active),2.59 (active)
CNC(=O)c1ccccc1Nc1cc(Nc2ccc(N3CCOCC3)cc2OC)ncc1C(F)(F)F,0.924,0.935,0.912,0.928,0.933,0.917,0.946,1.02,0.957,0.924,0.952,0.976,0.976,0.988,0.96,0.928,1.03,1.08,0.941,0.941,0.949,0.936,0.967,0.972,0.979,1.18,1.39
FC(F)(F)c1ccc(CNc2ccc(Cc3c[nH]c4ncc(Cl)cc34)cn2)cn1 [Pexidartinib],1.01,1,0.979,0.99,1,0.967,0.964,0.989,0.967,0.99,0.998,0.956,1,1,1.03,1.04,1.12,1.2,1.01,1,1.01,1.07,1.17,1.21,1.09,1.41,1.74
O=C(COc1ccc(Cl)cc1)NC1CCC(NC(=O)COc2ccc(Cl)cc2)CC1 (stereo not given),0.999,0.971,0.929,0.975,0.97,0.973,0.971,1.02,1.01,1.02,0.993,0.987,0.991,0.965,0.954,0.966,0.962,0.961,0.993,0.994,0.983,1.01,1.02,1.01,0.994,1.01,0.992
Cc1c(C(=O)Nc2ccc(Oc3ccnc4[nH]cc(-c5ccccc5)c34)c(F)c2)c(=O)n(-c2ccc(F)cc2)n1C,1.01,1.02,1.1,0.997,1.02,1.01,0.945,0.956,1.02,1.01,1.02,0.998,–,–,–,0.84,0.814,0.805,1.01,1.03,1.06,1.05,1.23,1.41,1.03,1.24,1.49
CN[C@@H](C)C(=O)N[C@H](C(=O)N1CCC[C@H]1c1nc(C(=O)c2ccc(F)cc2)cs1)C1CCCCC1,0.96,0.958,0.993,0.965,0.981,1.03,0.964,0.991,0.981,0.997,0.955,0.955,0.998,1.02,1.04,1.03,1.1,1.17,0.99,0.973,0.977,0.975,0.99,1,0.969,1.02,1.03
N#Cc1ccc(-c2c(-c3ncn[nH]3)sc(N3CCOCC3)c2C#N)c(F)c1,0.974,0.999,1.04,0.969,0.994,0.919,1.03,1.13,0.932,0.959,0.958,0.957,0.991,1.05,1.05,0.985,1.3,1.41,0.973,0.967,0.969,0.972,0.993,0.991,1.01,1.13,1.13
COc1cc(C(=O)N2CCC(N3CCN(C)CC3)CC2)ccc1Nc1ncc2c(n1)N(C)c1ccccc1C(=O)N2C,0.941,0.923,0.891,0.97,0.967,0.941,1.16,1.89,1.71,1.05,1.01,1.01,0.99,0.983,1,1.03,1.33,1.61,1.02,1.01,1.02,1.02,1.03,1.08,1.02,1.29,1.62
Nc1cccc2c1CN(C1CCC(=O)NC1=O)C2=O (stereo not given) [Lenalidomide],0.938,0.942,0.905,0.932,0.929,0.898,0.948,0.969,0.783,0.986,0.897,0.88,0.951,0.933,0.915,0.986,1,0.982,0.939,0.942,0.935,0.943,0.929,0.915,0.952,0.958,0.944
C/C(=N\NC(=O)c1cccc(S(=O)(=O)N2CCOCC2)c1)c1cc(Cl)ccc1O,0.984,0.991,1.04,0.936,0.956,0.969,0.942,0.907,0.774,0.938,0.949,0.96,0.974,0.986,0.968,0.937,1.02,1.05,0.971,0.97,0.966,0.98,0.978,0.972,0.953,1.06,1.17
COc1nc(-c2ccc3c(c2)OCO3)n(-c2ccc(NC(=O)CSc3ccccc3)cc2)n1 [SecinH3],1.03,1.04,1.05,0.992,0.997,0.985,0.996,1.01,1.01,1.02,1.03,1.04,1.02,1.02,1.01,0.941,0.989,1.02,1.02,1.02,1.02,1.01,1.01,1,1,1.03,1.05
CCOC(=O)C1=C(N)Oc2ccc(Br)cc2C1C(C#N)C(=O)OCC (stereo not given),0.931,0.915,0.892,0.944,0.948,0.975,0.954,0.967,0.968,0.946,0.93,0.927,0.923,0.902,0.875,1.01,1.05,1.06,0.97,0.991,1.01,0.944,0.944,0.948,0.96,0.957,0.957
Cc1cccc(CC(=O)N2CCc3c2ccc(-c2cn(C)c4ncnc(N)c24)c3F)n1,0.981,0.975,0.966,1,0.997,1,1,1.05,0.907,1.03,1.02,1.02,1.01,1.02,1.04,1.03,1.03,1.04,1.04,1.04,1.06,1.02,1.01,1.02,1.03,1.03,1.04
COc1c/c(=C2\C=c3ccccc3=N2)[nH]/c1=C\c1[nH]c(C)cc1C [Obatoclax Mesylate],0.914,0.907,0.894,0.921,0.88,–,1.01,1,0.819,0.975,0.917,0.921,0.977,1.01,1.05,1.17,1.31,1.42,–,–,–,–,–,–,–,–,–
Nc1cccc2c1C(=O)N(C1CCC(=O)NC1=O)C2=O (stereo not given) [Pomalidomide],1,0.988,0.953,1.01,1.01,0.952,1.03,1.04,0.984,0.992,0.996,0.983,1.01,0.998,0.985,1.01,1.02,1,0.981,0.995,0.992,1.04,1.01,0.983,1.01,0.968,0.96
CC(=NNC(=S)N1CCC1)c1ccccn1,0.934,0.962,1.02,0.922,1.29,1.42,1.04,1.42,1.4,1.01,1.03,1.19,0.971,1.18,1.6,1.02,1.25,1.49,0.984,1.31,2.11 (active),0.983,1.53,2.27 (active),1.02,1.38,1.68
